# Screens deposited in PubChem by National Center for Advancing Translational Sciences (NCATS).
# Chronic BCR inh = chronic active BCR signaling inhibition; ABC-DLBCL IkBa-CBG/CBR reporter, luminescence ratio, 4 h; hit rate 0.05% among 340,000; Potency, µM (series often up to 46.1 µM), for the others: at the top dose activity change, negative = inhibition, actives largely listed as inhibitors; AID 493014; active means well fitted inhibition curve with a large enough effect in the signal ratio, with a control signal flat, not every such curve was filed as active; inconclusive means small, poorly fitted or top-dose-only effect, or effect the other way, or a change in a side signal; the % refers to the signal ratio;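 further: potency means the concentration at half of the fitted maximal effect; plate controls were basal doxycycline-induced cells for no effect and cells given 10 µM MG132 for full effect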
#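 TMD8 human ABC-DLBCL cells with doxycycline-inducible IκBα–green luciferase fusion and unfused red luciferase, in 0.5% FBS medium; compounds up to 46 uM, 4 h at 37C. Green/red luminescence ratio, filter-overlap corrected, fitted to concentration-response curves.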
# IL1B secr inh = blocks inflammasome-driven IL-1 beta release. THP-1 LPS/ATP IL-1B secretion, AlphaLISA, 16 h; stronger effect = lower value. activity change, % at 57.5 µM. hit rate 4.7% among 360,000; in the data active means activity change below about -50%; inconclusive means mostly about -30% to -49%; further: on the % scale 0 is the no-effect control and ±100 the full control effect
#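 Secreted IL-1B measured by AlphaLISA bead assay after 16 h compound exposure of THP-1 cells; compounds (final up to 57.5 uM) added 1 h before LPS (250 ng/mL) and ATP (1.25 mM) stimulation; lower signal means less secretion.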
# TDP1 cell CPT = DT40-hTDP1 cell growth loss with CPT; hit rate 12% among 420,000; Potency, µM (highest dose often 46.2 µM), for the others: top-dose activity change, negative = growth inhibition, actives largely listed as inhibitors; chicken DT40 Tdp1-/-;hTDP1 cells + 20 nM CPT, ATP luminescence, 48 h; further: potency means the concentration at half of the fitted maximal effect; on the % scale 0 is the no-effect control and ±100 the full control effect; nearly all actives have a fitted effect of over 55% in size
#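 Chicken DT40 Tdp1-/- cells complemented with human TDP1, 400 cells/well, exposed to compounds plus 20 nM camptothecin for at least 48 h at 37 C; viability read as ATP content by CellTiter-Glo luminescence.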
# SW480 rereplic = induces DNA re-replication in SW480 colon adenocarcinoma cells; SW480 DNA re-replication, Hoechst DNA content imaging, 48 h; Potency, µM (top dose mostly 46.1 µM), for the others: at the highest dose re-replication activation, hits mostly activators; AID 624297; hit rate 1.8% among 340,000; further: potency means the concentration at half of the fitted maximal effect; % of control where 0% means no effect; nearly all actives have a fitted effect of over 55% in size
#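 Readout is total intensity of Hoechst-stained nuclei, excited at 405 nm and collected at 500-530 nm. Compound treatment lasted 48 hr at 37 C in 5% CO2 before staining.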
# DT40 TDP1 no CPT = qHTS for Inhibitors of human tyrosyl-DNA phosphodiesterase 1 (TDP1): qHTS in cells in absence of CPT | hit rate 15% among 420,000 | AID 686978, 2013 | Potency, µM (titrated, usually from 46.2 µM), for the others: at the highest dose activity change, negative = growth inhibition, hits mostly inhibitors | DT40 Tdp1-/- hTDP1 cells, no CPT, ATP luminescence, 48 h; further: potency means the concentration at half of the fitted maximal effect; on the % scale 0 is the no-effect control and ±100 the full control effect; nearly all actives have a fitted effect of over 55% in size
#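 DT40 Tdp1-/-;hTDP1 cells, no CPT (DMSO vehicle only), 400 cells/well; compounds pin-transferred; ≥48 hr, 37 °C; CellTiter-Glo 30 min RT dark, luminescence read.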
# MCF10A rereplic = inducers of DNA re-replication in MCF 10A breast cells | Potency, µM (highest dose often 46.1 µM), without a hit: top-dose activity, positive = re-replication, usual class: activators | hit rate 2.9% among 350,000 | MCF 10A DNA re-replication, Hoechst nuclear intensity, 48 h; further: potency means the concentration at half of the fitted maximal effect; % of control where 0% means no effect; nearly all actives have a fitted effect of over 50% in size
# Numbers without * were called inactive; ? = inconclusive; . = not tested or not shown; [ ] = dose if it differs, or a comment. Rows were chosen to be rich in hits. Some 19% of all compounds tested hit in one or more screens of this group. Unless noted, the call rests on the fitted dose curve; in most records, active means well fitted curve in the direction sought with a large enough effect; inconclusive means small, poorly fitted or top-dose-only effect, or another doubt; inactive means no such curve, though single readings can be large; an effect the other way counts as inactive or inconclusive.
SMILES,Chronic BCR inh,IL1B secr inh,TDP1 cell CPT,SW480 rereplic,DT40 TDP1 no CPT,MCF10A rereplic
CC(=O)NC(c1ccc([N+](=O)[O-])cc1)c1c(O)ccc2ccccc12 (centres undefined),6.1%,-8.7,-28.6%,4.4%,?,-2.1%
c1ccc(-c2nc3ccccc3c3nc4ccccc4n23)cc1,1.3%,8.8,6.5%,-2.7%,-4.8%,-5.2%
CCCSc1nc(-c2ccc(OC)cc2)cc(-c2ccccc2OC)c1C#N,.,.,?,.,18.4µM*,.
O=C1OCCN1C(=O)[C@H]1[C@H](c2ccc([N+](=O)[O-])cc2)C(c2ccc(F)cc2)=NN1c1ccc(Br)cc1,13.2%,?,?,-1.0%,14.6µM*,-30.8%
COc1cccc(-c2coc3c(C)c4oc(=O)c(CCC(=O)O)c(C)c4cc23)c1,?,-59.5*,1.1%[9.04 µM],-3.0%,?,-1.4%
CN1c2ccccc2Oc2nnc(Cl)cc21,1.8%,-51.8*,8.1%,0.9%,-22.3%,-1.0%
COc1cccc(/C=N/NC(=O)c2nc(-c3ccccc3)cc(-c3ccccc3)n2)c1,2.9%,?,16.4µM*,-5.1%,20.6µM*,?
COC(=O)c1ccccc1NC(=O)NC1CCC(C)CC1 (centres undefined),?,?,-4.3%,1.8%,18.4µM*,0.6%
CCOC(=O)c1c(NC(=O)CSc2nnc(Cc3ccccc3)o2)sc(C(C)=O)c1C,-3.3%,-22.5,20.6µM*,-3.6%,20.6µM*,11.0%
O=C(Nc1ccccc1)C1=C[C@H](C2CCCCC2)C[C@H](OCc2ccc(CO)cc2)O1,?,-51.0*,?,-50.4%[9.22 µM],?,?
Cc1ccc(N(CCC(=O)O)S(=O)(=O)c2ccccc2)cc1,0.6%,0.0,-11.3%,-1.7%,-8.1%,2.7%
CCOc1cc(NCc2ccccc2)c2ncn(C(C)C)c2c1,-5.6%,0.0,?,?,23.1µM*,-25.4%
Cc1ccc(Cl)cc1N1CCN(C(=O)c2cccn2-c2nnc(N3CCCC3)s2)CC1,.,.,11.6µM*,.,14.6µM*,.
O=[N+]([O-])c1ccc(N/N=C/c2ccc(OCc3cccc4ccccc34)cc2)nc1,?,14.0,-19.3%,20.6µM*,?,?
O=C(Nc1ccc2oc(-c3ccccc3)nc2c1)c1ccc2c(c1)OCCO2,3.9%,-23.6,23.1µM*,?,16.4µM*,20.6µM*
Cc1cccc2nc(-c3cccnc3)c(Nc3ccccc3)n12,?,?,-28.3%,3.3%,?,-7.6%
Cc1ccc(Nc2nc(N)nc(CSC(=S)N3CCOCC3)n2)c(C)c1,-8.5%,?,?,-48.4%,25.9µM*,10.0%
CCOC(=O)c1sc(NC(=O)CSc2nc(C)cc(C)n2)c(C#N)c1C,5.3%,31.4,?,-1.4%,-27.0%,?
CCCCCCCc1ccc(C2NC(=S)NC3=C2C(=O)c2ccccc23)cc1 (centres undefined),5.5%,9.3,16.4µM*,1.1%,?,-1.8%
O=C(c1[nH]c(C(F)(F)F)nc1-c1ccccc1)N1CCC(Cc2ccccc2)CC1,.,-23.0,?,.,?,.
COc1ccc(-c2cn[nH]c2-c2ccc(OCc3ccc(F)cc3)cc2O)cc1OC,?,-88.4*,20.6µM*,18.4µM*,23.1µM*,20.6µM*
COC(=O)c1sc2nc3c(c(-c4cccs4)c2c1N)CCCC3,10.6%,-1.1,-14.1%,18.4µM*,?,9.2µM*
CCOC(=O)N1CCN(CC(O)COc2ccc(OC)cc2C(C)(C)C)CC1 (centres undefined),-0.8%,10.9,?,-2.5%,?,23.6%
O=C(c1ccco1)n1nc(-c2ccccc2)nc1NCc1ccccc1Cl,.,.,-27.7%,.,?,.
CC1CN(c2sc(S(C)(=O)=O)nc2S(=O)(=O)c2ccc(Cl)cc2)CC(C)O1 (centres undefined),-0.2%,-64.3*,?,?,-18.9%,-0.2%
CCOc1ccc(C(=O)Nc2cccc(-c3nc4cccnc4s3)c2C)cc1OCC,.,.,-5.9%,.,-9.3%,.
